Assay results from ChEMBL document CHEMBL1157539, “Thousands of chemical starting points for antimalarial lead identification” (Nature, 2010).

test system: Plasmodium falciparum; test: GSK_TCMDC: Inhibition of Plasmodium falciparum Dd2 in whole red blood cells, using parasite LDH activity as an index of growth. Test compounds present at 2uM; format: functional

Row | Compound | Inhibition [%]
1 | Cc1nc(O)c2c(ccc3ccc(CNc4ccc(C(=O)N[C@@H](CCC(=O)O)C(=O)O)c(F)c4)cc32)n1 | 96
2 | Cn1cccc1C(=O)NCC(CCNc1cc(=O)c2ccccc2[nH]1)NCc1cc(Br)cc(Br)c1 (stereo not given) | 52
3 | CC(C)N(C(=O)CSc1nc2cc(Cl)ccc2c(=O)n1Cc1ccccc1)C(C)C | 97
4 | Br.CC1(C)N=C(N)N=C(N)N1OCc1cccc(C#N)c1 | 2
5 | COc1ccc(NC(=O)c2ccc(C=Cc3ccc(C(F)(F)F)cc3)cc2)cc1N1CCN(C)CC1 | 47
6 | Cc1cccc2nc(-c3ccc(-c4ccc(NC(=O)Nc5ccc(Cl)cc5)cc4)cc3)[nH]c12 | 100
7 | O=C(O)C(F)(F)F.O=S(=O)(NC1CCN(c2ccnc3cc(Cl)ccc23)C1)c1ccc(F)cc1 (stereo not given) | 88
8 | Cc1cc(N(C)C)nc(Nc2ccc(NC(=O)COc3ccccc3)cc2)n1 | 67
9 | Cl.Oc1ccccc1Nc1nc(NCc2ccco2)c2ccccc2n1 | 71
10 | Cl.Cn1cnc(-c2ccc3c(c2)CCN(CCC2CCC(NC(=O)/C=C/c4ccc(F)cc4)CC2)CC3)c1 (stereo not given) | 18
11 | Cc1nc2ccc3nc(NC(=O)c4ccno4)sc3c2s1 | 97
12 | CC(=O)O.CCC[C@@H]([C@@H](CC1CCCCC1)C(=O)N[C@H](C(=O)Nc1nccc(N)n1)C(C)(C)C)N(O)C=O | 82
13 | COc1nc2c(CCN3CCC(NCc4ccc5c(c4)NC(=O)CO5)CC3)c(Cl)cnc2cc1F.Cl | 21
14 | COc1cccc(N(CCCN2C(=O)c3cccc4cccc(c34)C2=O)C(=O)c2ccccc2C)c1 | 70
15 | CCOc1cccc(C(=O)Nc2ccc(-c3nc4ccccc4[nH]3)cc2)c1 | 30
16 | Fc1ccc2nc(Nc3nc(-c4ccccn4)cs3)sc2c1 | 100
17 | O=C(/C=C/c1ccc(C(F)(F)F)cc1)NCCCCCN1CCCN(C(=O)Nc2ccc(Cl)cc2)CC1 | 0
18 | O=C(/C=C/c1ccc(Cl)c(Cl)c1)NCCCCCCN1CCCN(C(=O)Nc2ccc(Cl)c(Cl)c2)CC1 | 8
19 | CCCC(=O)NC(c1ccc(C)cc1)c1ccc2cccnc2c1O (stereo not given) | 45
20 | CC(C)NCc1cccc(-c2ccc(NS(=O)(=O)c3cccc4cccnc34)cc2)c1.O=C(O)C(F)(F)F | 10

Row | Compound | Inhibition [%]
21 | COc1ccc(CCN2CCC(Nc3nc4ccccc4n3CCc3ccc(OC)cc3)CC2)cc1.Cl | 88
22 | CC(C)c1ccc(NS(=O)(=O)c2cccc(C(=O)NC3CCN(CC4CCCCC4)CC3)c2)cc1.O=C(O)C(F)(F)F | 69
23 | Cc1ccc(C2CCN(CCCCNC(=O)c3ccc(-c4ccc(C#N)cc4)cc3)CC2)c(O)c1 | 90
24 | O=C(NCC1CCC(CNCCc2ccccc2)CC1)Nc1ccc(Cl)c(Cl)c1 (stereo not given) | 0
25 | COc1ccc(CNC2CCN(C)CC2)cc1-c1ccc(S(=O)(=O)NCc2cccnc2)s1.O=C(O)C(F)(F)F | 3
26 | O=C(Nc1cccc(CN2CCCN(Cc3ccc(O)cc3)CC2)c1)c1ccc(Cl)c(Cl)c1.O=C(O)C(F)(F)F | 81
27 | CC(C)c1cc2c(cc1O)C(Cc1ccccc1Cl)N(C)CC2.Cl (stereo not given) | 33
28 | CCN(CCCN1CCCCC1)c1cc(C)nc(Nc2cc(Br)ccc2C)n1.O=C(O)C(F)(F)F | 39
29 | CN(C)CCCNCc1ccc(-c2ccc(CNCCOc3ccccc3)cc2)cc1.O=C(O)C(F)(F)F | 53
30 | CN(CCCCCN1CCC(NC(=O)Nc2ccc(Oc3ccccc3)cc2)C1)C(=O)/C=C/c1ccc(Cl)c(Cl)c1 (stereo not given) | 14
31 | CC(Nc1nc(Nc2ccc(F)cc2)nc(SCC(N)=O)n1)c1ccccc1 (stereo not given) | 87
32 | O=C(NCCCCN1CCC(c2ccc3c(c2O)CCCC3)CC1)c1ccc(-c2ccc(Cl)cc2)cc1 | 72
33 | O=C(Nc1ccc(Cl)c(C(F)(F)F)c1)N[C@H]1CCN(CCCCCNC(=O)C2CC2c2ccc(Cl)c(Cl)c2)C1 (stereo not given in full) | 0
34 | CCC(=O)OC(CCN(CC)CC)(c1ccccc1)c1ccccc1 | 6
35 | C(=N\Nc1nccc2sc(-c3ccccc3)cc12)/c1cccnc1 | 10
36 | Cl.Fc1ccc2ncc(Cl)c(CCN3CCC(NCc4cc5c(cn4)OCCO5)CC3)c2c1 | 20
37 | Cc1cc2nc(-c3ccc(/C=C/C(=O)NC4CCN(Cc5ccccc5)CC4)cc3)[nH]c2cc1C | 89
38 | O=C(O)C(F)(F)F.O=S(=O)(NCCN1CCCC1)c1ccc(-c2cccc(CNCc3ccc(F)cc3)c2)s1 | 50
39 | COc1ccc(C(=O)C2CCN(CCCCNC(=O)c3ccc(NC(=O)c4cc(Cl)cc(Cl)c4)cc3)CC2)cc1 | 84
40 | CN(Cc1ccc(-c2ccc(C(F)(F)F)cc2)cc1)C(=O)Cn1c(CCc2cccc(F)c2F)nc(=O)c2ccc(N3CCN(CCN4CCCCC4)CC3)nc21.O=C(O)C(O)C(O)C(=O)O | 100
